Measured values reported in the supplement of paper PMC9262897, “Low-cost anti-mycobacterial drug discovery using engineered E. coli” (Nature Communications, 2022).
Structures can show the parent of a compound that is named as a salt. ± gives the standard deviation of the averaged measurements.

Columns and labels:
Assay in all cases: growth (OD600 after 10 h); higher = more growth (less inhibition)
[1] = system: E. coli TESEC Alr+ wild-type control; details: compound 0.1 mM; raw OD600 reference: median of DMSO wells 0.241, cell-free background 0.041
Method: (§1)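 TESEC Mtb Alr E. coli, or the Alr+ wild-type control, in 384-well plates with Prestwick library compounds at 0.1 mM and 1% DMSO, across arabinose induction levels of 1E3 to 1E7 nM. Growth is read as OD600 after 10 h at 37 °C in triplicate biological replicates.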

[2] = system: E. coli TESEC Mtb Alr; details: compound 0.1 mM
Method: as §1

[3] = system: E. coli TESEC Mtb Asd; details: compound 0.1 mM
Method: (§2)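 TESEC E. coli strains in which the native enzyme is deleted and replaced by arabinose-inducible Mtb Asd, DapB, CysH or TrpD, each grown in its selective medium. Strains were screened against the Prestwick library at 0.1 mM and 1% DMSO in 384-well format at low and high arabinose induction. Growth is read as OD600 after 10 h in triplicate.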

[4] = system: E. coli TESEC Mtb DapB; details: compound 0.1 mM
Method: as §2

[5] = system: E. coli TESEC Alr+ wild-type control; details: compound 0.1 mM; raw OD600 reference: median of DMSO wells 0.49, cell-free background 0.052
Method: (§3)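 TESEC Mtb Alr E. coli (ΔaraC ΔtolC ΔentC Δalr ΔdadX, arabinose-inducible Mtb Alr) or the Alr+ wild-type control strain, grown in defined M9-fructose medium without D-alanine in 96-well plates with Prestwick library compounds at 0.1 mM and 1% DMSO. Low Alr induction is 0.1 µM arabinose and high induction is 10 mM arabinose.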

[6] = system: E. coli TESEC Mtb Alr; details: compound 0.1 mM; remark: listed apart in the source
Method: as §3

[7] = arabinose 1000 nM, raw OD600 reference: median of DMSO wells 0.294, cell-free background 0.041
[8] = arabinose 10000 nM, raw OD600 reference: median of DMSO wells 0.264, cell-free background 0.041
[9] = arabinose 100000 nM, raw OD600 reference: median of DMSO wells 0.201, cell-free background 0.041
[10] = arabinose 1000000 nM, raw OD600 reference: median of DMSO wells 0.193, cell-free background 0.041
[11] = arabinose 10000000 nM, raw OD600 reference: median of DMSO wells 0.146, cell-free background 0.041
[12] = arabinose induction (level): High, raw OD600 reference: median of DMSO wells 0.331, cell-free background 0.041
[13] = arabinose induction (level): Low, raw OD600 reference: median of DMSO wells 0.417, cell-free background 0.041
[14] = arabinose induction (level): High, raw OD600 reference: median of DMSO wells […], cell-free background 0.041
[15] = arabinose induction (level): Low, raw OD600 reference: median of DMSO wells 0.227, cell-free background 0.041
[16] = arabinose 100 nM, raw OD600 reference: median of DMSO wells 0.413, cell-free background 0.052
[17] = arabinose 10000000 nM, raw OD600 reference: median of DMSO wells […], cell-free background 0.052

Row | Compound | growth [1] | growth [2, 7] | growth [2, 8] | growth [2, 9] | growth [2, 10] | growth [2, 11] | growth [3, 12] | growth [3, 13] | growth [4, 14] | growth [4, 15] | growth [5] | growth [6, 16] | growth [6, 17]
1 | CC(C)c1cccc(C(C)C)c1O [Propofol] | 0.245 ± 0.0043 | 0.309 ± 0.017 | 0.255 ± 0.0092 | 0.202 ± 0.0052 | 0.175 ± 0.0063 | 0.144 ± 0.0055 | 0.441 ± 0.024 | 0.439 ± 0.03 | 0.212 ± 0.011 | 0.236 ± 0.028 | 0.55 ± 0.038 | 0.389 ± 0.01 | 0.328 ± 0.0056
2 | CN(C)C(=O)Oc1ccc[n+](C)c1 [Pyridostigmine iodide] | 0.248 ± 0.011 | 0.305 ± 0.0085 | 0.25 ± 0.0086 | 0.253 ± 0.012 | 0.181 ± 0.0086 | 0.138 ± 0.0049 | 0.335 ± 0.049 | 0.434 ± 0.076 | 0.195 ± 0.017 | 0.221 ± 0.0064 | 0.436 ± 0.011 | 0.404 ± 0.017 | 0.355 ± 0.0089
3 | CC(O)(CS(=O)(=O)c1ccc(F)cc1)C(=O)Nc1ccc(C#N)c(C(F)(F)F)c1 (centres undefined) [Bicalutamide] | 0.154 ± 0.0054 | 0.2 ± 0.0073 | 0.306 ± 0.018 | 0.1769 ± 0.0014 | 0.108 ± 0.0031 | 0.15 ± 0.0023 | 0.216 ± 0.027 | 0.253 ± 0.017 | 0.196 ± 0.015 | 0.236 ± 0.021 |  | 0.397 ± 0.018 | 0.232 ± 0.054
4 | CN1C[C@H](C(=O)N[C@]2(C)O[C@@]3(O)[C@@H]4CCCN4C(=O)[C@H](Cc4ccccc4)N3C2=O)C[C@@H]2c3cccc4[nH]cc(c34)C[C@H]21 [Dihydroergotamine tartrate] | 0.0782 ± 0.0015 | 0.0712 ± 0.0052 | 0.0692 ± 0.001 | 0.0715 ± 0.0021 | 0.0579 ± 0.0025 | 0.082 ± 0.0022 | 0.116 ± 0.013 | 0.123 ± 0.0052 | 0.119 ± 0.018 | 0.161 ± 0.014 |  | 0.282 ± 0.043 | 0.0688 ± 0.0007
5 | COc1ccc(CCN)cc1OC [Homoveratrylamine] | 0.2134 ± 0.001 | 0.287 ± 0.0094 | 0.281 ± 0.011 | 0.182 ± 0.019 | 0.219 ± 0.0076 | 0.131 ± 0.002 | 0.225 ± 0.018 | 0.353 ± 0.087 | 0.188 ± 0.012 | 0.217 ± 0.054 | 0.563 ± 0.069 | 0.409 ± 0.0095 | 0.316 ± 0.0066
6 | O=C(CCCN1CCC2(CC1)C(=O)NCN2c1ccccc1)c1ccc(F)cc1 [Spiperone] | 0.214 ± 0.0064 | 0.273 ± 0.019 | 0.276 ± 0.011 | 0.1711 ± 0.0014 | 0.169 ± 0.0073 | 0.149 ± 0.0039 | 0.274 ± 0.066 | 0.43 ± 0.042 | 0.188 ± 0.013 | 0.218 ± 0.038 |  | 0.409 ± 0.0039 | 0.354 ± 0.027
7 | C=C1C[C@@H]2[C@H](CC[C@]3(C)C(=O)CC[C@@H]23)[C@@]2(C)C=CC(=O)C=C12 [Exemestane] | 0.113 ± 0.0025 | 0.1298 ± 0.0011 | 0.165 ± 0.0017 | 0.108 ± 0.0018 | 0.0722 ± 0.0026 | 0.0997 ± 0.0036 | 0.0993 ± 0.0088 | 0.147 ± 0.023 | 0.112 ± 0.0048 | 0.109 ± 0.0022 |  | 0.379 ± 0.039 | 0.129 ± 0.019
8 | CCC(COC(=O)c1cc(OC)c(OC)c(OC)c1)(c1ccccc1)N(C)C (centres undefined) [Trimebutine] | 0.13 ± 0.0031 | 0.142 ± 0.012 | 0.151 ± 0.011 | 0.116 ± 0.0031 | 0.0716 ± 0.0024 | 0.101 ± 0.015 | 0.205 ± 0.033 | 0.245 ± 0.085 | 0.1665 ± 0.0014 | 0.191 ± 0.028 |  | 0.403 ± 0.0063 | 0.119 ± 0.0083
